PfG6PD inh – PfG6PD (Plasmodium falciparum) enzyme inhibition; inhibition, % at 20 µM; 350,000 tested, 0.78% active; PfGluPho enzyme, NADPH resazurin-diaphorase fluorescence;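 active = inhibition reaching at least a set limit at 20 µM in the primary screen, cut at about 59% in these data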;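 note: 0% = DMSO wells with substrate and 100% = DMSO wells lacking glucose-6-phosphate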
aDG glyco up – increases alpha dystroglycan glycosylation; activation, % at 10 µM; 360,000 tested, 0.22% active; Pro5-aDG cells, alpha-DG glycosylation AlphaScreen (IIH6); 0% Pro5, 100% B10-LARGE cell signal;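 active = activation of at least 8% versus controls, or a plate z-score of at least 8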;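 note: Pro5 are CHO cells carrying HIG-tagged alpha-DG that lacks glycosylation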
CRFR2-BP antag – CRF-BP/CRF-R2 complex antagonism; HEK293 CRF-R2/CRF-BP, CRF-induced calcium fluorescence; 350,000 tested, 0.59% active; AID 588475; inhibition, % at 11.8 µM;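 active = inhibition of the ligand-induced calcium signal above about 50% at the single tested concentration, limit read from the data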
Cardio protect – myocardial damage modulation in H9c2 cells; protection from H2O2 cell death, % at 20 µM; 360,000 tested, 0.63% active; H9c2 cardiomyocytes, H2O2 injury protection, ATPLite, 2 h;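 active = compounds giving at least 50% protection of heart cells from peroxide-induced death in the single-dose screen, raw or plate-pattern-corrected value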;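 note: 0% = DMSO wells with peroxide and 100% = DMSO wells without peroxide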
FAS-TE inh – inhibitors of human fatty acid synthase thioesterase domain. P49327. recombinant FAS-TE, OMFH fluorogenic substrate, fluorescence endpoint. inhibition, % at 15 µM. 360,000 tested, 0.67% active;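 active = compounds whose normalised, plate-corrected inhibition of enzyme fluorescence in the single-dose primary screen is 50% or more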;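 note: 0% = DMSO with enzyme and 100% = substrate without enzyme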
CRFR2-BP ag – CRF-BP/CRF-R2 complex agonism; 350,000 tested, 0.46% active; activation, % at 13.2 µM; HEK293 CRF-R2/CRF-BP, calcium dye fluorescence (FLIPR); percent of saturating CRF peptide response;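 active = activation of at least 50%, plus an integration ratio under a set limit after plate pattern correction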;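 note: plate controls were neutral control wells without compound for no effect and CRF at EC100 for full effect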
PfG6PD confirm – PfG6PD inhibition, single-dose confirmed; recombinant PfGluPho, NADPH-diaphorase-resazurin fluorescence; shares compounds with PfG6PD inh; inhibition, % at 20 µM; 2,400 tested, 34% active;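 active = inhibition of at least 50% at 20 µM in any single replicate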;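 note: 0% = DMSO with substrate and 100% = DMSO lacking glucose-6-phosphate substrate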
Diaph ctr 10uM – inhibits diaphorase or oxidizes, flagging false PfG6PD hits; shares compounds with PfG6PD inh; diaphorase-coupled resazurin reduction, fluorescence, NADPH 10 uM; inhibition, % at 20 µM; 820 tested, 39% active; AID 504862;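 active = average inhibition reaching 50% or more with the compound at 20 µM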;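 note: resorufin red fluorescence formed as diaphorase reduces resazurin using NADPH; 0% = DMSO with enzyme and 100% = DMSO without enzyme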
Diaphorase 30uM – inhibits diaphorase or oxidizes, flagging false PfG6PD hits. inhibition, % at 20 µM. AID 504863. shares compounds with PfG6PD inh. 820 tested, 29% active. Diaphorase/resazurin coupled assay, resorufin fluorescence, 30 uM NADPH;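 active = inhibition averaging 50% or more, tested at 20 µM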;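 note: 0% = DMSO with enzyme and 100% = DMSO wells lacking diaphorase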
Starred values were filed as active, the others as inactive; · = no result given. Compounds with a hit are over-represented: about 3.2% of the library has one in this group of screens.

SMILES	PfG6PD inh	aDG glyco up	CRFR2-BP antag	Cardio protect	FAS-TE inh	CRFR2-BP ag	PfG6PD confirm	Diaph ctr 10uM	Diaphorase 30uM
Cc1cccc(Nc2nc(-c3ccccc3)c(C(=O)Nc3cccnc3)s2)c1	35.9	0.3	-37.3	23.0	31.7	9.4	·	·	·
Cc1ccc(-c2c3c([nH]c(=S)c2C#N)CCCC3)o1	59.4*	0.0	10.4	2.3	-6.6	-0.7	34.4	·	·
COc1cc([N+](=O)[O-])ccc1NC(=O)CC(C)C	-5.0	-0.2	-5.0	0.7	-4.6	-1.9	·	·	·
O=C1/C(=N\S(=O)(=O)c2cccs2)C([n+]2cccc(Cc3ccccc3)c2)=C([O-])c2ccccc21	63.0*	3.6*	-62.3	-13.6	-46.3	62.3*	25.6	·	·
Cc1cccc(OC(=O)Nc2ccc(C(=O)O)c(O)c2)c1	-27.0	0.0	-8.8	2.8	-3.3	-0.3	·	·	·
Oc1ccc(-c2cn3c(n2)SCC3)cc1O	63.2*	-0.1	11.3	13.5	-8.1	-0.8	89.4*	20.9	18.9
CCCN1C(=O)c2cc(C(=O)Nc3ccccc3OC)ccc2C1Nc1ccccc1OC (stereo unspecified)	-3.0	-0.1	-8.6	13.0	17.9	7.8	·	·	·
O=C(Nc1nccs1)c1ccc(COc2c(F)c(F)cc(F)c2F)cc1	5.4	0.9	-13.7	-4.1	11.3	0.1	·	·	·
COc1cc(Cl)ccc1NC(=O)COc1ccccc1C(=O)N1CCN(c2ccc(O)cc2)CC1	68.4*	-0.1	8.8	4.7	5.0	0.5	41.6	·	·
Cc1ccc(S(=O)(=O)C=CS(=O)(=O)c2ccc(C)cc2)cc1	112.6*	-0.2	-8.4	-20.3	15.5	14.9	93.1*	-3.0	-1.0
Cc1ccc(NC(=O)c2ccc(Cl)c(N3C(=O)C=CC3=O)c2)cc1	100.1*	-0.8	-31.6	-36.1	7.6	18.5	99.5*	-21.5	-6.8
Cc1ccc2c(c1)[C@H]1[C@H](CO2)[C@H](c2ccccc2)[C@]2(C)C(=O)Nc3ccc(Cl)cc3C(=O)N12	0.7	-0.2	2.9	-4.8	33.4	3.9	·	·	·
COc1ccc(C(=O)O/N=C(/c2ccccc2)c2ccncc2)cc1	-1.1	0.3	-4.7	29.1	0.1	-0.6	·	·	·
CCOc1cc(NCc2ccccc2)c2ncn(C(C)C)c2c1	65.8*	0.5	-33.4	-15.4	16.3	-2.3	48.3*	8.2	-3.0
COc1cc(CNc2ccc(N3CCCC3)cc2)ccc1OCc1ccccc1	53.8	-0.5	-6.8	-18.4	40.3	0.8	·	·	·
O=C1C(=Cc2ccccc2O)SC(=S)N1CCCN1CCOCC1	71.3*	0.6	-11.1	3.0	3.3	-0.9	42.8	·	·
N#CC1=C(N)Oc2cc(N)ccc2C1c1cccnc1 (stereo unspecified)	-8.8	0.1	-5.1	26.9	-6.7	-0.5	·	·	·
COc1ccc(-n2nnnc2C(CCc2ccccc2)N2CCN(C/C=C/c3ccccc3)CC2)cc1 (stereo unspecified)	·	-0.4	·	-9.3	20.9	·	·	·	·
CCOC(=O)c1cnc2c(OC)cccc2c1Nc1ccc2c(c1)OCCO2	68.3*	-0.1	14.8	15.2	7.0	-1.3	28.5	·	·
COCCOC(=O)c1c(C)n(C)c2ccc(OC(=O)N3CCOCC3)cc12	-1.1	0.0	9.6	-2.5	-1.0	-2.7	·	·	·
Cc1cc(C(=O)NNC(=O)c2ccc(NC(=O)CC#N)cc2)c(C)o1	3.3	0.1	-3.5	3.5	-6.0	0.6	·	·	·
CC(C)c1nnc(NC(=O)c2ccc3c(c2)OCO3)s1	73.0*	0.1	-30.0	-10.1	0.8	-1.9	19.9	·	·
Cc1cc(C)c[n+](C2=C([O-])c3ccccc3C(=O)/C2=N\S(=O)(=O)c2cccs2)c1	66.1*	1.2	1.1	-35.4	-0.1	-2.7	49.6*	50.0*	44.3
Cc1cc(F)ccc1-c1cc(C(=O)NCc2cccc(C(F)(F)F)c2)[nH]n1	·	0.0	·	-5.1	20.2	·	·	·	·
CCN1C(=O)[C@H]2[C@@H](c3ccc(OC)cc3)N[C@]3(CCCN(CCC(C)C)C3=O)[C@H]2C1=O	-1.9	0.2	-25.3	7.0	-4.7	4.0	·	·	·
SMILES	PfG6PD inh	aDG glyco up	CRFR2-BP antag	Cardio protect	FAS-TE inh	CRFR2-BP ag	PfG6PD confirm	Diaph ctr 10uM	Diaphorase 30uM
Cc1[nH]c2ccccc2c1/C=N/NC(=O)c1cccc(S(=O)(=O)Nc2cccc(C(F)(F)F)c2)c1	65.6*	0.1	-10.5	-1.6	23.6	-0.2	15.3	·	·
O=C(NCCn1cc(SCc2ccc(F)cc2)c2ccccc21)c1ccccc1F	76.5*	2.9	6.0	-26.5	35.2	5.7	-13.1	·	·
OCC1(Cc2ccccc2F)CCCN(Cc2c(F)ccc(F)c2F)C1 (stereo unspecified)	-6.3	0.2	-14.4	-0.8	-3.6	-0.9	·	·	·
COc1cccc(C(=O)Nc2sc3c(c2C#N)CCN(C(C)=O)C3)c1	60.5*	-0.3	7.7	-4.8	-9.4	1.0	35.7	·	·
O=C(N=Nc1c(O)[nH]c2ccccc12)c1cc(-c2cccs2)[nH]n1	92.4*	-0.2	14.3	14.3	9.3	-0.2	38.6	·	·
CCCCNC(=S)N(C)/N=C/c1ccc(F)cc1	34.1	-0.3	-40.2	-3.9	31.0	1.3	·	·	·
O=C(NC1CCCC1)c1nc(-c2ccco2)oc1-c1ccccc1	·	-0.5	·	·	·	·	·	·	·
CC(=O)Nc1ccc(NC2=C/C(=N/S(=O)(=O)c3cccs3)c3ccccc3C2=O)cc1	87.5*	-0.2	10.6	-17.0	13.2	-0.7	73.2*	72.5*	75.6*
CCOC(=O)c1c(NC(=O)c2ccccc2Cl)sc2c1CCc1ccccc1-2	72.2*	0.1	-27.3	-3.2	39.6	1.4	28.2	·	·
COc1cc(SC)ccc1C(=O)Nc1ccc2ncccc2c1	81.0*	0.1	-20.6	-5.3	7.1	4.7	12.3	·	·
Cc1c(Cc2ccc3c(c2)OCO3)sc(NC(=O)C2CC2)c1C(N)=O	70.4*	0.2	-12.3	-3.8	3.9	-1.2	34.1	·	·
CCNC(=O)CN(C1CCCCC1)S(=O)(=O)c1ccc(F)cc1	6.5	-0.1	45.9	-3.3	-1.5	-1.1	·	·	·
Oc1cc2c(cc1O)[C@H]1c3ccc(O)c(O)c3OC[C@@]1(O)C2	113.3*	0.4	13.1	14.6	-0.4	0.5	97.5*	56.1*	30.1
O=C1c2ccccc2C(=O)N1CCc1c(-c2ccccc2)[nH]c2ccccc12	12.2	-0.1	-5.2	24.8	32.3	0.6	·	·	·
Cn1c2ccccc2c(=O)c2cc(C#Cc3ccc(N)cc3)ccc21	79.3*	0.4	5.0	16.6	11.2	-1.4	41.9	·	·
COc1cc(SC)ccc1C(=O)Nc1ccc(C)cc1	61.4*	0.1	2.1	-13.7	18.9	-0.2	21.9	·	·
S=C(N/N=C/c1ccc2ncccc2c1)Nc1cccnc1	69.0*	-0.1	14.4	11.4	-8.3	-2.5	8.9	·	·
CC1=CC(C)(C)NC(=S)N1c1cc(C)cc(C)c1	62.6*	0.1	-0.4	-7.2	-9.3	-5.7	23.0	·	·

Compound activity from PubChem BioAssay.
